Screening data deposited in PubChem BioAssay by several laboratories.
This is a sample that favours compounds with a hit; in the whole collection about 5.7% have one here.
MPTP block = inhibitors of mitochondrial permeability transition pore; isolated mouse mitochondria, Ca2+ swelling absorbance, 30 min; inhibition, % at 10 µM; 360,000 compounds, 1.4% hits;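 active means inhibition of 50% or more, scaled per plate between neutral and stimulator controls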;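 further: 0% = DMSO wells given calcium and 100% = 1 mM EGTA wells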
Myeloid diff MLP = compounds promoting myeloid differentiation; 360,000 compounds, 1% hits; ER-HoxA9 myeloid progenitors, lysozyme-GFP differentiation, flow cytometry; AID 624256; calls only at 10 µM;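 active means normalized GFP-positive differentiation at or above the plate's own cutoff, the solvent-only control mean plus 3 SD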;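 further: cells exposed to compound for four days before flow analysis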
NR3A LBD binder = modulates the human NR3A ligand-binding domain. NR3A LBD differential scanning fluorimetry, Tm shift; 0% = protein alone, 100% = glycine-bound protein. AID 1259313. Tm shift relative to glycine control, % at 25 µM. 340,000 compounds, 2.5% hits;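 active means melting temperature shift of at least 10% of the positive control shift, at one fixed dose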
FAS-TE inh = inhibitors of human fatty acid synthase thioesterase domain | recombinant FAS-TE, OMFH fluorogenic substrate, fluorescence endpoint | inhibition, % at 15 µM | 360,000 compounds, 0.67% hits | AID 602261;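 active means compounds whose normalised, plate-corrected inhibition of enzyme fluorescence in the single-dose primary screen is 50% or more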;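 further: 0% = DMSO with enzyme and 100% = substrate without enzyme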
Target sequence (P49327 whole entry, looked up, the tested form may be a part): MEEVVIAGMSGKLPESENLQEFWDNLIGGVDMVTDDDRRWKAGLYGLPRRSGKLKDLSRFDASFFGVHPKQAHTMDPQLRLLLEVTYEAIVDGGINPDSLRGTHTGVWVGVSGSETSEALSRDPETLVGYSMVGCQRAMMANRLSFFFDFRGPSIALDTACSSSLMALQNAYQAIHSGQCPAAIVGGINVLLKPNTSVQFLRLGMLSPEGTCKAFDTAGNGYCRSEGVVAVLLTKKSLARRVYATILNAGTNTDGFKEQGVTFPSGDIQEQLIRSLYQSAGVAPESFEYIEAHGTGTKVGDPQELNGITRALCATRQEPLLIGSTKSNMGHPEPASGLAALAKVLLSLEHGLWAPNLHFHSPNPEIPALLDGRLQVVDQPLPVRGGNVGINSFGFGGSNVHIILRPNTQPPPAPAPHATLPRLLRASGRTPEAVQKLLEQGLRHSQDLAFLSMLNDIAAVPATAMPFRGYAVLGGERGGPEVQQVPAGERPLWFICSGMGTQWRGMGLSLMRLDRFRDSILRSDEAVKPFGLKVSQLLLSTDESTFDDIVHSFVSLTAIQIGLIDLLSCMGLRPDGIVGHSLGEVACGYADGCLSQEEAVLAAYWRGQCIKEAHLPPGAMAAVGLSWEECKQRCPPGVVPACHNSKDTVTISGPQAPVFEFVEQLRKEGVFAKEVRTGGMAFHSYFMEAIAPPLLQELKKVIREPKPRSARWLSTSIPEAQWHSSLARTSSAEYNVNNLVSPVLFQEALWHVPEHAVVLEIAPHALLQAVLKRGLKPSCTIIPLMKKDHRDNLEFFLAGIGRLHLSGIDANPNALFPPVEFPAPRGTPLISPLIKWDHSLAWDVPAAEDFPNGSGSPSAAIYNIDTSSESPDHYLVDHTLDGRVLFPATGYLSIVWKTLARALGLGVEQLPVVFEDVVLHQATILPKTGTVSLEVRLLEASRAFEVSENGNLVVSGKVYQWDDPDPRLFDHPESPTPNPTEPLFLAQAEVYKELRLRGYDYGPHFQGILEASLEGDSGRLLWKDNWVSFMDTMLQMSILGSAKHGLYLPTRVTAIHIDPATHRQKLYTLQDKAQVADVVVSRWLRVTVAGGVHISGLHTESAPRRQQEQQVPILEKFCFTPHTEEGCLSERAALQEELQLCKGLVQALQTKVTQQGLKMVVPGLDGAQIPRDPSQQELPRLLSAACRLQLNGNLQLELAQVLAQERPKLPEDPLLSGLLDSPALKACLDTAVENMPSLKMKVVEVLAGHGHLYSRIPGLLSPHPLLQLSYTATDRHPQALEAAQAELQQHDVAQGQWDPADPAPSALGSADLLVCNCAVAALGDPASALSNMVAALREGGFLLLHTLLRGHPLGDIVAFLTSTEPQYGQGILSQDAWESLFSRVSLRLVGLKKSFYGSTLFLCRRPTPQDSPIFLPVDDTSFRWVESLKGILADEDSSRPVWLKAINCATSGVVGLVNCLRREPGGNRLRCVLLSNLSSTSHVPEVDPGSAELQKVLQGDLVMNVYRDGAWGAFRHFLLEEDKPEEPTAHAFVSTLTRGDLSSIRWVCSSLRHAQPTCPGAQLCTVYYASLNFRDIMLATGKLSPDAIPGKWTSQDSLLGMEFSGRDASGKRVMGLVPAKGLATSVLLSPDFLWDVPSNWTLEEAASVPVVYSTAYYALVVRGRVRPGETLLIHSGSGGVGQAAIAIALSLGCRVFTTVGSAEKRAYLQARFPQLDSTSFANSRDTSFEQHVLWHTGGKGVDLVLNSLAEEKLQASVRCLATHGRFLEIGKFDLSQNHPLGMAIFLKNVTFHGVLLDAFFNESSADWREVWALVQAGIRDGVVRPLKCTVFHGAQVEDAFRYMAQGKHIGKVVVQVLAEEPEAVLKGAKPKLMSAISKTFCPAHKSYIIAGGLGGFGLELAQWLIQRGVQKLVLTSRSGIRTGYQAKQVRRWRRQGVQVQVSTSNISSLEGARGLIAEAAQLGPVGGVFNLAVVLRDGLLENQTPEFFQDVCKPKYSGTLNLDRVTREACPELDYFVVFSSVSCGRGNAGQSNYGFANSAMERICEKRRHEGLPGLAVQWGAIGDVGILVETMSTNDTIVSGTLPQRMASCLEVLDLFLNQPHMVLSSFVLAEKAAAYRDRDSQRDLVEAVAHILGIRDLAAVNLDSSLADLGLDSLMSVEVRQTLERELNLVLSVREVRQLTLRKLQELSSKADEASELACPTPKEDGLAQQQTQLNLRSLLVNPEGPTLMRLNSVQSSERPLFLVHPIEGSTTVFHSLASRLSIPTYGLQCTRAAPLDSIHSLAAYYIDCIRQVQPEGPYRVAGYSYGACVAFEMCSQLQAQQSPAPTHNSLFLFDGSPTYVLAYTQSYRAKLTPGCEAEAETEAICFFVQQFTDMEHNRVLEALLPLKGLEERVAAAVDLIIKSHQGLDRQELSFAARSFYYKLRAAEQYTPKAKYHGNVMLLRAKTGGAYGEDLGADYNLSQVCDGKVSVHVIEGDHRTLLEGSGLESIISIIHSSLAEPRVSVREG
rCAG binder = molecules binding r(CAG) RNA repeats. r(CAG) RNA repeat, TO-PRO-1 dye displacement fluorescence. inhibition, % at 3 µM. 370,000 compounds, 1.3% hits;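 active means inhibition above the plate cutoff, the mean of all test compounds on that plate plus 3 SD, cut at about 35% in these data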;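 further: 0% = DMSO alone and 100% = 100 µM mitoxantrone as full dye displacement; higher means more dye released from RNA so lower well fluorescence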
Myeloid diff CP1 = promotes myeloid progenitor differentiation. 2,300 compounds, 2% hits. shares compounds with Myeloid diff MLP. ER-HoxA9 myeloid progenitors, GFP/Mac1 double-positive flow. calls only;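 active means share of green or green-and-red cells above 9 and 9% in run 1 or 4 and 3% in run 2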
GFP autofluor = compound fluorescence in myeloid differentiation counter-screen; shares compounds with Myeloid diff MLP; ER-HoxA9 myeloid progenitors, no estrogen, GFP autofluorescence flow cytometry; vehicle wells 0%, positive control 100%; AID 651707; 2,300 compounds, 7.4% hits; fluorescence response, % (test concentration not listed);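 active means over 5% cells positive for green fluorescent reporter, or over 2% positive for both it and APC stain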;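 further: range taken on the double positive population between DMSO and positive control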
An asterisk follows results filed as active; i = inactive; / = no result shown; + = active, no number.

SMILES | MPTP block | Myeloid diff MLP | NR3A LBD binder | FAS-TE inh | rCAG binder | Myeloid diff CP1 | GFP autofluor
CCOC(=O)c1c(C)[nH]c(C(=O)OCC(=O)NCCc2ccc(OCC)c(OCC)c2)c1C | -1 | + | 2 | -1 | -2 | i | 0
C=CCN(c1ccccc1OC)S(=O)(=O)c1cccc(C(=O)NCC(c2ccc(OC)cc2)N2CCCC2)c1 (centres undefined) | 0 | i | -1 | 6 | 3 | / | /
CCOC(=O)[C@@]12CCC3=C1N(CCC3)C(=O)[C@H](CC(=O)NCC1CCCCC1)C2 | / | / | / | / | -4 | / | /
COc1ccc(CC(NC(C)=O)C(=O)NC2CCN(C(=O)c3cnccn3)CC2)cc1 (centres undefined) | 4 | i | 0 | -6 | 2 | i | 0
CCCC[C@H](C(=O)N(C)c1cccc(OC)c1)[C@@H](O)c1ccc(Cl)cc1 | / | / | / | / | 0 | / | /
O=C(OCC(=O)c1c[nH]c2ccccc12)c1cccc(S(=O)(=O)N2CCCCCC2)c1 | 1 | i | -3 | 20 | 14 | i | 0
CCOc1ccc(C(C)=O)cc1CC(C(N)=O)C(N)=O | 0 | + | -2 | -8 | 0 | i | 0
NNC(=O)c1csc(-c2ccccc2)n1 | 1 | + | 4 | 3 | 1 | i | 0
CCCCNC(=O)CCc1nc2cccnc2n1Cc1ccccc1 | -2 | + | -1 | -3 | -8 | i | 0
CCOc1ccc(CN(CC)C(=O)c2ccc3c(c2)[nH]c(=O)c(=O)n3CC)cc1OC | -1 | i | 0 | 4 | 1 | / | /
COc1ccccc1N1C(=O)c2cccc3c(Cl)ccc(c23)C1=O | 0 | i | -2 | 11 | -1 | i | 0
CCN(CC)CCCNC(=O)c1cc2cc(Cl)ccc2nc1N | / | / | / | / | 3 | / | /
O=C(NC(=S)NNC(=O)c1ccccc1O)c1ccco1 | 0 | i | -10 | -4 | 2 | / | /
CCC(=O)NC(=S)Nc1ccc(NC(=O)c2ccccc2[N+](=O)[O-])cc1 | 1 | i | -2 | -8 | 7 | i | 1
COc1ccc(-n2c(CN3CCN(c4ccccc4)CC3)nc3ccc([N+](=O)[O-])cc3c2=O)c(OC)c1 | 1 | i | 0 | 25 | 10 | / | /
COc1ccccc1NC(=O)Cn1c2ccccc2c2nc3n(c(=O)c21)CCS3 | 1 | + | -2 | 13 | -1 | i | 0
COc1ccc(NS(=O)(=O)c2ccc3oc(SC4CCOC4=O)nc3c2)cc1 (centres undefined) | 1 | i | -3 | 4 | 7 | i | 0
C[C@@H]1CN([C@@H](C)CO)C(=O)c2cccc(NS(C)(=O)=O)c2O[C@H]1CN(C)Cc1ccc(Oc2ccccc2)cc1 | 1 | i | 0 | -5 | 8 | i | 0
CC(=O)c1c(C)[nH]c(C(=O)OCC(=O)Nc2cc(S(=O)(=O)N3CCCC3)ccc2Cl)c1C | 23 | i | -17 | -6 | 3 | / | /
CCOC(=O)C1=CCN(S(=O)(=O)c2ccc(Cl)cc2)C1c1cccc(F)c1 (centres undefined) | / | / | / | / | 1 | / | /
Cc1c(CC(=O)NCC(=O)O)c(=O)oc2cc3occ(-c4ccccc4)c3cc12 | 2 | i | -2 | -4 | 24 | / | /
COc1ccc(C(=O)C(=O)N2CCC(c3ccccc3)CC2)cn1 | 0 | i | / | / | -2 | / | /
CCOC(=O)c1cc(-c2ccccc2)sc1NC(=S)Nc1cc(C)ccn1 | 1 | + | -1 | -2 | 1 | i | 0
O=C(NCc1cccnc1)c1cc(C2CCCCN2C(=O)c2ccc3ccccc3c2)on1 (centres undefined) | 1 | i | / | -1 | 1 | / | /
COC(=O)CN1C(=O)C2(OCCCO2)c2cc(Br)ccc21 | 0 | i | -3 | -2 | -3 | i | 1
SMILES | MPTP block | Myeloid diff MLP | NR3A LBD binder | FAS-TE inh | rCAG binder | Myeloid diff CP1 | GFP autofluor
COc1ccc(CC(=O)Nc2ccc(S(=O)(=O)Nc3ncccn3)cc2)cc1 | 0 | + | -3 | -3 | 6 | i | 1
COc1cccc2c1OC[C@@H](CO)[C@H]2N(C)C(=O)Nc1ccc(Cl)cc1Cl | 2 | i | 2 | -1 | -3 | i | 0
COc1cc(C(=O)OCC(=O)NC2CCCCC2)cc2c1OCCO2 | 1 | + | -4 | -2 | 0 | i | 1
CCC(C)[C@H](NC(=O)NCc1ccccc1Cl)C(=O)OC (some centres undefined) | -1 | i | 1 | -1 | 0 | i | 0
CSc1cccc(NC(=O)c2ccc(Cl)nc2)c1 | -2 | i | -4 | 7 | 2 | i | 0
CC(C)CC(=O)Nc1ccc(C(=O)NNC(=O)C(c2ccccc2)c2ccccc2)cc1 | 0 | i | -4 | 2 | 3 | i | 0
CC1CCCCN1CC(=O)Nc1ccc2c(c1)OCO2 (centres undefined) | -2 | i | 3 | -10 | -2 | / | /
COc1cc(S(=O)(=O)NCC2CCCO2)ccc1Br (centres undefined) | -2 | i | 1 | -7 | 2 | i | 0
COc1ccc2cnn(CCOc3cc(C)ccc3C(C)C)c(=O)c2c1OC | 1 | + | -2 | 14 | 4 | i | 0
CCOC(=O)C1=NN(C(=O)c2ccc(OC)cc2)C(O)(c2ccc(Cl)cc2)C1 (centres undefined) | 7 | + | -6 | 29 | 9 | i | 0
CC(=O)Nc1ccc(-c2cc(-c3ccc(NC(C)=O)cc3)nc(-c3ccccc3)n2)cc1 | 7 | i | / | -1 | 6 | / | /
C=CCN1C(=O)/C(=C2/Sc3ccc(OC)cc3N2C)SC1=Nc1cccc(O)c1 | 1 | i | 4 | -3 | 10 | i | 0
COc1ccc(C(=O)OCCN2CCN(C3CN(Cc4cn(Cc5cccc(F)c5)nn4)S(=O)(=O)C3)CC2)cc1OC (centres undefined) | / | / | / | / | 5 | / | /
CC(=O)Nc1sc(C)c(C)c1C(=O)OCC(=O)Nc1ccc(S(N)(=O)=O)cc1 | 1 | + | -11 | 0 | 1 | i | 0
O=C1CCC(c2ccc3ccccc3c2)O1 (centres undefined) | 0 | i | 0 | -8 | 3 | i | 2
COC(=O)CC1Nc2ccccc2SC1=O (centres undefined) | 1 | i | 0 | -8 | -1 | i | 0
Cc1ccc(O)c(-c2cc(-c3ccccc3C)[nH]n2)c1 | 3 | i | 4 | 13 | 8 | / | /
COc1ccc(S(=O)(=O)N2CCCN(Cc3cccc(F)c3)CC2)cc1 | 0 | i | -1 | 8 | 2 | i | 1
O=C(Nc1cnc2ccccc2c1)N1CCOCC1 | 1 | i | 3 | -2 | 4 | i | 0
CC1CCCN(CCCNC(=O)c2ccc3c(c2)N(Cc2cccc(Cl)c2)C(=O)c2ccccc2S3=O)C1 (centres undefined) | 0 | i | / | -3 | 6 | i | 1
